# An excerpt weighted towards active compounds, which were near 15% of everything screened.
# Pf growth 48h: P. falciparum growth inhibition at 48 hours (one generation). Potency, µM (doses to about 28.7 µM), most hits filed as inhibitors. 5.9% of 310,000 active. AID 504832. P. falciparum luciferase growth in erythrocytes, 48 h
#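 Growth was read as firefly luciferase luminescence after a 48 h, 37 C, 5% CO2 exposure of compounds to reporter-bearing P. falciparum cultures (0.1% parasitemia, 2% hematocrit final) in Albumax-supplemented RPMI 1640.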
# Pf growth 96h: P. falciparum growth inhibition at 96 hours. P. falciparum luciferase reporter growth, 96 h. Potency, µM (top dose mostly 28.7 µM), most hits filed as inhibitors. 6.9% of 320,000 active
#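 Delayed-death screen, second-generation endpoint: infected erythrocytes, 2% hematocrit, 0.05% parasitemia final; 96 hours at 37 C, 5% CO2; luciferase detection reagent; luminescence decrease equals reduced growth.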
# Sm TGR inh: S. mansoni TGR enzyme inhibition; Q962Y6; AID 485364; 3% of 360,000 active; Potency, µM (titrated, usually from 114 µM), most hits filed as inhibitors; purified TGR, DTNB reduction, TNB absorbance 405 nm; note: nearly all actives have a fitted effect of over 60% in size
#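 Kinetic colorimetric format: TGR-catalysed, NADPH-driven DTNB reduction monitored via TNB absorbance. Enzyme dispensed at 20 nM; compound exposure 15 min at room temperature before reaction start.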
# SARS PLpro yeast: blocks SARS-CoV papain-like protease in a yeast assay; S. cerevisiae expressing SARS-CoV PLpro, growth rescue; Potency, µM (series often up to 32.9 µM), hits mostly activators; 0.19% of 330,000 active; calls by dose curve; note: nearly all actives have a fitted effect of over 55% in size
# HCMV antiviral: inhibitors of human cytomegalovirus. HFF cells, HCMV-luciferase reporter, 72 h; active compounds read low. activity change, negative = inhibition, % at 57.5 µM. 4.5% of 410,000 active. AID 1259415; in the data active = activity change below about -60%; inconclusive = no clear call, values can overlap the other calls; inactive = above about -39%
#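 Two compound doses tested in HFFs infected with HCMV-luciferase, MOI 1 PFU/cell, 72 h at 37C. Lysate luminescence read with OneGlo; data normalized against buffer-only and 10uM Salinomycin inhibitor controls.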
# HCV inh: HCV inhibition; Huh7.5.1 HCVcc-Cre infection, luciferase reporter, 44 h; 3.4% of 340,000 active; Potency, µM (titrated, usually from 41.8 µM), usual class: inhibitors
#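 Whole-lifecycle infectious HCVcc-Cre system; cells 1,000/well, compound then virus (~0.5 moi) added 4 h after plating, 44 h culture. Luciferase read 15 sec following 15 min substrate incubation, room temp.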
# Numbers stand for hits; 0 = inactive; ? = inconclusive; - = no result given; ! = not confirmed by another sample; [ ] = dose if it differs, or a comment. Unless noted, calls come from the whole dose curve; as a rule, active = well fitted curve in the direction sought with a large enough effect; inconclusive = small, poorly fitted or top-dose-only effect, or another doubt; inactive = no such curve, though single readings can be large; an effect the other way counts as inactive or inconclusive.
SMILES,Pf growth 48h,Pf growth 96h,Sm TGR inh,SARS PLpro yeast,HCMV antiviral,HCV inh
C=CCSC1=C(C#N)C(c2ccccc2Cl)CC(=O)N1 (stereo unspecified),0,3.29µM,0,0,0,0
O=C(N[C@H]1CC[C@@]23CCCN2C(=O)CCC[C@H]3[C@H]1Cc1ccccc1)c1ccc(Cl)c(C(F)(F)F)c1,-,-,-,-,0,-
O=C(CSC1=Nc2ccccc2N=C(c2ccc(F)cc2)C1)Nc1cccc(C(F)(F)F)c1,-,-,0,-,0,-
CCNC(=O)/C(C#N)=C/c1c(N2CCN(c3ccc(OC)cc3)CC2)nc2c(C)cccn2c1=O,?,?,0,0,0,0
CCN(CC)C(=O)[C@H]1CC(CC(=O)NCCN2CCOCC2)C(=O)N2CCc3c([nH]c4ccccc34)[C@]12C (stereo partly specified),-,-,-,0,0,0
O=S(=O)(c1ccc(Oc2ccccc2)cc1)N1CCOCC1,0,-,0,0,0,?
N#CC1=C2SCN(Cc3ccccc3)CN2C(=O)CC1c1ccc2c(c1)OCO2 (stereo unspecified),?,?,3.5µM,0,0,0
CCOC(=O)C1CCN(C(=O)Cn2ncc3c([nH]c4ccccc43)c2=O)CC1,0,0,0,-,-68!,0
Cc1ccc(C)c(NC(=S)c2ccccn2)c1,12µM,1µM,0,0,0,0
COc1ccc2c(c1)oc(=O)c1c3ccccc3[nH]c21,?,?,-,0,0,3.5µM
CN(C)CCN(Cc1ccc(Cl)cc1)c1ccccn1,?,?,0,0,-62,?
O=C(NC1CCN(Cc2ccccc2)CC1)c1ccccc1OCc1ccccc1,?,9.28µM,0,0,0,25.1µM
CC1CCN(S(=O)(=O)c2cc(F)ccc2CN2C(=O)c3cccnc3C2=O)CC1,0,0,0,0,0,0
CC(C)C(NC(N)=O)C(=O)NC1CCCCC1 (stereo unspecified),0,0,0,0,-,-
C#Cc1ccc([C@@H]2C=C(C(=O)N3CCN(Cc4ccc5c(c4)OCO5)CC3)O[C@H](OCCCCO)C2)cc1,?,12µM,?,0,0,0[8.37 µM]
O=C1C=C(c2ccccc2)C[C@@H](c2ccc(Cl)cc2)C1,2.6µM,?,0,0,0,0
Cn1c(-c2ccccc2)c(C(=O)CCl)c2ccccc21,?,0,6.31µM,0,-100.6,5.62µM
Cc1c(NC(=O)Nc2ccc3c(c2)OCO3)cccc1[N+](=O)[O-],0,0,0,0,0,0
O=C(CCl)c1ccc2c(c1)CCN2C(=O)C1CC1,0,10.4µM,7.08µM,0,-,-
COC(=O)[C@@H](c1ccccc1)N(C)S(=O)(=O)c1cccc(S(=O)(=O)N(C)[C@@H](C(=O)OC)c2ccccc2)c1,13µM,?,0,0,0,?
CC(NC(=O)COC(=O)C1CCCCC1)c1ccccc1 (stereo unspecified),-,-,-,0,0,0
O=C(NCCc1ccccc1)[C@@H]1CC=C[C@@H]2CCN(C3CCCCC3)C(=O)[C@@H]21,-,-,-,-,0,0
CCCCNC(=O)C1(C)CCCCN1C(=O)C1(c2ccc(Cl)cc2)CCCC1 (stereo unspecified),-,-,-,-,0,-
CN(C(=O)C1CCCN(c2ncnc3c2nc2n3CCCCC2)C1)c1cccc(Cl)c1 (stereo unspecified),2.94µM,0,0,0,0,?
COc1ccccc1OCc1nc(C#N)c(NCCCn2ccnc2)o1,0,0,45µM,0,?,?
SMILES,Pf growth 48h,Pf growth 96h,Sm TGR inh,SARS PLpro yeast,HCMV antiviral,HCV inh
CCn1cc(CN2CCCC(CO)(Cc3ccc(F)cc3)C2)c2ccccc21 (stereo unspecified),?,0,0,0,-63.6,0
CSc1ncc(/C=C2/C(=O)NC(=O)N(C)C2=O)cn1,0,0,1.41µM,0,0,0
COc1cccc(CN(C)C(=O)c2ccc(N3CCCC3)c([N+](=O)[O-])c2)c1,0,13µM,0,0,0,0
Cc1ccc(C(c2nnnn2CC2CCCO2)N2CCN(Cc3ccccc3)CC2)cc1 (stereo unspecified),0,?,0,0,0,0
O=c1[nH][nH]c2c(N=Cc3ccccc3O)ccc(F)c12,?,0,0.4µM,0,-,0
Cc1ccc(C(=O)OC(C)C(=O)NC2CCCCC2)cc1S(=O)(=O)N1CCCCC1 (stereo unspecified),7.4µM,?,0,0,0,?
Cc1ccccc1N=C(NO)c1nonc1N,0,0,0,0,0,0
O=C(Nc1ccc(NC(=O)c2sc3ccccc3c2Cl)cc1)c1ccco1,0,0,0,0,-75.8,?
CC(=O)Nc1ccc(S(=O)(=O)NCc2nc(-c3ccc(C)cc3)no2)cc1,0,?,0,0,0,0
Cc1cc(NC(=O)CSc2nc(CCC3CCCC3)nc3ccccc23)no1,?,0,0,0,?,?
COC(=O)NCC(c1cccnc1)N1CCOCC1 (stereo unspecified),0,0,0,0,0,0
Cc1cccc(-n2c(C)nc3ccccc3c2=O)c1C,0,0,0,0,-76,0
CC1(C)CC(=O)c2c(S(C)(=O)=O)sc(Br)c2C1,?,?,16µM,0,-60,0

# Screens as filed in PubChem BioAssay.
